Assays:
Experiment in all cases: DAPPL (digital affinity profiling via proximity ligation, sequencing); 10 mM Tris-HCl pH 7.5, 50 mM NaCl, 1 mM DTT, 4% glycerol, room temperature, 30 min; GST-TFs on glutathione beads, 16-mer random dsDNA library, 0.1% formaldehyde crosslink after washing; high values mean tight binding
[1] = target: T1, FEV (Homo sapiens, UniProt Q99581 1-238); settings: protein: recombinant; tags: N-terminal GST; dsDNA, one strand shown
T1 sequence: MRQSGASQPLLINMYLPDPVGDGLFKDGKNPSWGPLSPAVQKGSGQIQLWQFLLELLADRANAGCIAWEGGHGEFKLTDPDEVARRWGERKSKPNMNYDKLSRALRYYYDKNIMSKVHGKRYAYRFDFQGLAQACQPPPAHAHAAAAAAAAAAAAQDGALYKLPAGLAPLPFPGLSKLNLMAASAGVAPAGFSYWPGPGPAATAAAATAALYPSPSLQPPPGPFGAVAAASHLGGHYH
Procedure, shortened: (§1)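 The binding signal reported is, for every hexamer, its read frequency for a factor over its read frequency for the tag-only sample. Reads came from pools of yeast-expressed, GST-fused human transcription factors on glutathione beads, barcoded with DNA and mixed with that sample, which were incubated with 200 nmole of a random double-stranded 16-mer DNA library in Tris/NaCl/DTT/glycerol buffer at room temperature for 30 min. After washing, the pools were crosslinked with 0.1% formaldehyde, proximity-ligated with BsaI/T4 ligase for 1 h at 37 °C, PCR-amplified and sequenced on an Illumina NextSeq500.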

[2] = target: ETV5 (Homo sapiens, UniProt P41161 1-510); settings: protein: recombinant; tags: N-terminal GST; dsDNA, one strand shown
Procedure, shortened: as §1

[3] = target: HSF1 (Homo sapiens, UniProt Q00613 1-529); settings: protein: recombinant; tags: N-terminal GST; chain copies: 3; dsDNA, one strand shown
Procedure, shortened: as §1

[4] = target: T2, SPIC (Homo sapiens, UniProt Q8N5J4 1-248); settings: protein: recombinant; tags: N-terminal GST; dsDNA, one strand shown
T2 sequence: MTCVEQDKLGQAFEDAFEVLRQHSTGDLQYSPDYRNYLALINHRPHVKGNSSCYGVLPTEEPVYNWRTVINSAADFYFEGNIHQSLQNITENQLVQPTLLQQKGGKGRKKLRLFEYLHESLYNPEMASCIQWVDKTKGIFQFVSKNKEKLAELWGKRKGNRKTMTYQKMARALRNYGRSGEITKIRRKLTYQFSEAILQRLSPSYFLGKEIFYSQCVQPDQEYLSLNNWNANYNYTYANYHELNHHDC
Procedure, shortened: as §1

[5] = target: ELF4 (Homo sapiens, UniProt Q99607 1-663); settings: protein: recombinant; tags: N-terminal GST; dsDNA, one strand shown
Procedure, shortened: as §1

[6] = target: T3, ELK4 (Homo sapiens, UniProt P28324-2 1-405); settings: protein: recombinant; tags: N-terminal GST; dsDNA, one strand shown
T3 sequence: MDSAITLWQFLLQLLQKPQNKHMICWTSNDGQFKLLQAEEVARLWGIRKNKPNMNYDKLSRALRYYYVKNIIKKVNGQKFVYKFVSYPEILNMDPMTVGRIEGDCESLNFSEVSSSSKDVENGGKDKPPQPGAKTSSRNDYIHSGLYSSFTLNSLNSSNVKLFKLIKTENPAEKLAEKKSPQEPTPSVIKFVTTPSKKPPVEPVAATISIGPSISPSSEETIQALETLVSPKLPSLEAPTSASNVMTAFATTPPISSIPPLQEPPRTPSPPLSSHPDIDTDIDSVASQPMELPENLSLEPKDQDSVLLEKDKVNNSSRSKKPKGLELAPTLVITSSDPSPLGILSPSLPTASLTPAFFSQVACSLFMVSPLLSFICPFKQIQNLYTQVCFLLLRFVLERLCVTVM
Procedure, shortened: as §1

[7] = target: T4, ETV2 (Homo sapiens, UniProt O00321 1-342); settings: protein: recombinant; tags: N-terminal GST; dsDNA, one strand shown
T4 sequence: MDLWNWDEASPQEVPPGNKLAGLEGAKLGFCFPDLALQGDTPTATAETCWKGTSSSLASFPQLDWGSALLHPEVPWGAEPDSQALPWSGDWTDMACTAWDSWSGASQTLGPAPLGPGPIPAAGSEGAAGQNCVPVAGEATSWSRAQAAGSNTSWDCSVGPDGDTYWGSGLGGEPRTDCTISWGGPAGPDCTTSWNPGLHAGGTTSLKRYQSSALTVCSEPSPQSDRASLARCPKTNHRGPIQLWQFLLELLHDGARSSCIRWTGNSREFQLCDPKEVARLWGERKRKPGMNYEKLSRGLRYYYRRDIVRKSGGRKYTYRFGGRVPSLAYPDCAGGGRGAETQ
Procedure, shortened: as §1

[8] = target: T5, ELF3 (Homo sapiens, UniProt P78545 1-371); settings: protein: recombinant; tags: N-terminal GST; dsDNA, one strand shown
T5 sequence: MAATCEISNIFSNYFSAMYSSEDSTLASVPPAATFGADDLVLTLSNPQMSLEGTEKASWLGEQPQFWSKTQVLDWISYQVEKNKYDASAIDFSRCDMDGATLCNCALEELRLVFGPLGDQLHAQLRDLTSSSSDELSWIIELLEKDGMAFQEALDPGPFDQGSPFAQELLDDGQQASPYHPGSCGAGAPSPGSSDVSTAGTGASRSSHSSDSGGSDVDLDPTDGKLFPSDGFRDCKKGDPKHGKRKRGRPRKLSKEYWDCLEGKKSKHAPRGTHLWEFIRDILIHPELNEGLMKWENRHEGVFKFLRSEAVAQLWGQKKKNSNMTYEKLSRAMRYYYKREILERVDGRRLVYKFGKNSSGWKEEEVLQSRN
Procedure, shortened: as §1

[9] = target: ETV1 (Homo sapiens, UniProt P50549 1-477); settings: protein: recombinant; tags: N-terminal GST; dsDNA, one strand shown
Procedure, shortened: as §1

[10] = target: T6, ERF (Homo sapiens, UniProt P50548 1-548); settings: protein: recombinant; tags: N-terminal GST; dsDNA, one strand shown
T6 sequence: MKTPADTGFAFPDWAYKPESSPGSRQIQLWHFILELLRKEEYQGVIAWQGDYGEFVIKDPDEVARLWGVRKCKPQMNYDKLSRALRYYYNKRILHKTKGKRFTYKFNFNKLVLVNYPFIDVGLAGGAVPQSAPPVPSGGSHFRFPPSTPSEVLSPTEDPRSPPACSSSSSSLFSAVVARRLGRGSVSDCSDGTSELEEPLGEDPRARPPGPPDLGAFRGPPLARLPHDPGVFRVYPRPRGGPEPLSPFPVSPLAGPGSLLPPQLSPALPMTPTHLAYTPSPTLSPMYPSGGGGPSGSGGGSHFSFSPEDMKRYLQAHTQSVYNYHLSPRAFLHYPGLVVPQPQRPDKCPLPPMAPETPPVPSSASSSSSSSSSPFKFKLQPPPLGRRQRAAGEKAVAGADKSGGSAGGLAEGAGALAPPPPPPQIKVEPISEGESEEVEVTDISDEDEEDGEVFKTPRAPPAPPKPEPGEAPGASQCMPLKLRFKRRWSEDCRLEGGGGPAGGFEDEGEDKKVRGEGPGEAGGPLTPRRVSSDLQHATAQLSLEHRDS
Procedure, shortened: as §1

[11] = target: T7, ETV3L (Homo sapiens, UniProt Q6ZN32 1-361); settings: protein: recombinant; tags: N-terminal GST; dsDNA, one strand shown
T7 sequence: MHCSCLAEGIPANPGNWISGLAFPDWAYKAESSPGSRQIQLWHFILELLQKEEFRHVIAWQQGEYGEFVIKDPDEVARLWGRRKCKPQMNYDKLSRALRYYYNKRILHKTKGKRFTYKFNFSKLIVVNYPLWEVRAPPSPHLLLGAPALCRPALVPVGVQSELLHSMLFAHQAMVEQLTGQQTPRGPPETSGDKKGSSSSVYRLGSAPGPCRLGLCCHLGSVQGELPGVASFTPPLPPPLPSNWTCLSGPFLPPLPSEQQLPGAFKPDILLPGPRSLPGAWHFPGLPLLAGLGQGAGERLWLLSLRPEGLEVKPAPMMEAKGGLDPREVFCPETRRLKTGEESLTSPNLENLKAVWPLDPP
Procedure, shortened: as §1

[12] = target: T8, ETS2 (Homo sapiens, UniProt P15036 1-469); settings: protein: recombinant; tags: N-terminal GST; dsDNA, one strand shown
T8 sequence: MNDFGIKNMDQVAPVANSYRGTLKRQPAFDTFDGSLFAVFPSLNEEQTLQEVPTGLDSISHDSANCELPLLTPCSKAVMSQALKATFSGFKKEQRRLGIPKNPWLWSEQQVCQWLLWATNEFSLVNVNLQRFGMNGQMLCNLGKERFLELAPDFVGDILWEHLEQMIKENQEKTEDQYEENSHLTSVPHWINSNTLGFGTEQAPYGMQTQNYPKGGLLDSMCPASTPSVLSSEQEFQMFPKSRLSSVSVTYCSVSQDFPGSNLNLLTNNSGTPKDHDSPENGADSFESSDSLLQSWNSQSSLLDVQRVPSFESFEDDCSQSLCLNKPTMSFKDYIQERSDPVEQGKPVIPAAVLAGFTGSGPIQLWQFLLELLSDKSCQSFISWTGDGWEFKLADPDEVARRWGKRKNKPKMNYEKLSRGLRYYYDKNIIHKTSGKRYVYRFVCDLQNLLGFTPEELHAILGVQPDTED
Procedure, shortened: as §1

[13] = target: T9, SPDEF (Homo sapiens, UniProt O95238 1-335); settings: protein: recombinant; tags: N-terminal GST; dsDNA, one strand shown
T9 sequence: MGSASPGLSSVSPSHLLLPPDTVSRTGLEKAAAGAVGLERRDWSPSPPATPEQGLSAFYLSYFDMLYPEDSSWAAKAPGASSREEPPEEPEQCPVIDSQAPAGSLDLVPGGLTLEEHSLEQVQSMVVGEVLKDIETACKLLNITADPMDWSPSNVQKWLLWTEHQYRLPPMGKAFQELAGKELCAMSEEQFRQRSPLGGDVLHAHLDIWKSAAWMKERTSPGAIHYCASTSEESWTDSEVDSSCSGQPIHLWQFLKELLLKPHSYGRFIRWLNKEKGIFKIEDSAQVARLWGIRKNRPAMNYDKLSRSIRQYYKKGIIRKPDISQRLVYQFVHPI
Procedure, shortened: as §1

[14] = target: T10, ETV7 (Homo sapiens, UniProt Q9Y603 1-341); settings: protein: recombinant; tags: N-terminal GST; dsDNA, one strand shown
T10 sequence: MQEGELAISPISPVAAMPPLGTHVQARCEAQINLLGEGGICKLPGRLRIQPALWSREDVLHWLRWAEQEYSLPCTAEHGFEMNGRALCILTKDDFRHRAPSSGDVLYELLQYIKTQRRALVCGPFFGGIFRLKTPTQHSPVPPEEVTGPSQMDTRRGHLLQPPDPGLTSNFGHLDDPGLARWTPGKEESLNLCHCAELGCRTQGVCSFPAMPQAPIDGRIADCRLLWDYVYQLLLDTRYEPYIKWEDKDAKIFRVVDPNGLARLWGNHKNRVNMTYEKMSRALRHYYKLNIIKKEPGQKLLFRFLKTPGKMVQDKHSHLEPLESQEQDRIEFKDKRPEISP
Procedure, shortened: as §1

[15] = target: T11, ELF5 (Homo sapiens, UniProt Q9UKW6-2 1-255); settings: protein: recombinant; tags: N-terminal GST; dsDNA, one strand shown
T11 sequence: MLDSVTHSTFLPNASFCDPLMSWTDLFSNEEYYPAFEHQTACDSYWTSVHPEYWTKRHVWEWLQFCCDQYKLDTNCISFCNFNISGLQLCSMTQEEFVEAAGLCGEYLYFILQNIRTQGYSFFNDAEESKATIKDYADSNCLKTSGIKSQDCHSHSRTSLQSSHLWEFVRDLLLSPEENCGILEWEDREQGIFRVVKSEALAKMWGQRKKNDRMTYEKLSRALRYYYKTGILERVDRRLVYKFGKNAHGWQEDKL
Procedure, shortened: as §1

[16] = target: T12, ETV3 (Homo sapiens, UniProt P41162-2 1-143); settings: protein: recombinant; tags: N-terminal GST; dsDNA, one strand shown
T12 sequence: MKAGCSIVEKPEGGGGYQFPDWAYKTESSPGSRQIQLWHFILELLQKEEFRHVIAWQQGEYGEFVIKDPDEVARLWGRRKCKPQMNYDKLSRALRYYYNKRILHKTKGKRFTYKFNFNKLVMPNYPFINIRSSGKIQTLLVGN
Procedure, shortened: as §1

[17] = target: ETV6 (Homo sapiens, UniProt P41212 1-452); settings: protein: recombinant; tags: N-terminal GST; dsDNA, one strand shown
Procedure, shortened: as §1

ETV1, sequence (P50549 whole entry): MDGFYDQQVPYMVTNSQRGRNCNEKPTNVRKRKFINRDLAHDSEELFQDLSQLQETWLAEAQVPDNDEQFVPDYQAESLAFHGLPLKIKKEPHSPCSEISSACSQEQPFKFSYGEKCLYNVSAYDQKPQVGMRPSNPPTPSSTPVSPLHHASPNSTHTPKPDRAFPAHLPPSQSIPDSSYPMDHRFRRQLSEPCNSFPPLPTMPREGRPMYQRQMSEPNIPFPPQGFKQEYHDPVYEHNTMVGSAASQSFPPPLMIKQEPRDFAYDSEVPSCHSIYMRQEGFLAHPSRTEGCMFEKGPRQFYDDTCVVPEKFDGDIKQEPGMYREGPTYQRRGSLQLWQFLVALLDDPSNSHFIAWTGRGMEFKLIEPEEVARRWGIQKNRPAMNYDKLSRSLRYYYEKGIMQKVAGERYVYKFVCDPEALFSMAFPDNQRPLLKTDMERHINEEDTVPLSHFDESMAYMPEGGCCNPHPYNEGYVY
HSF1, sequence (Q00613 whole entry): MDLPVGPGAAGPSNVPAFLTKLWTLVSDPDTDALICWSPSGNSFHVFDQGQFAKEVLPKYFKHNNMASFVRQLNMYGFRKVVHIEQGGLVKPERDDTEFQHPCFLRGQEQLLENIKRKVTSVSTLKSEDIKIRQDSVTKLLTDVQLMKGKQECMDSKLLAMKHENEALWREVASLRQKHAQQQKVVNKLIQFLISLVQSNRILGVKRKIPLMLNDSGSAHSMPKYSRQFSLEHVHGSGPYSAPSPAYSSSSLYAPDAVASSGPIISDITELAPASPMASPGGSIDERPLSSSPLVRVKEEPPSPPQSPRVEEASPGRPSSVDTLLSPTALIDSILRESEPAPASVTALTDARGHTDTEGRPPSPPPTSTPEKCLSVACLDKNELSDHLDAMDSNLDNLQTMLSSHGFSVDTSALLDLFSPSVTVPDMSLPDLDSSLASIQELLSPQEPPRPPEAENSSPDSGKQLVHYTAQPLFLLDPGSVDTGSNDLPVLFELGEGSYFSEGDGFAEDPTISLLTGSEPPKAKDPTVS
ETV5, sequence (P41161 whole entry): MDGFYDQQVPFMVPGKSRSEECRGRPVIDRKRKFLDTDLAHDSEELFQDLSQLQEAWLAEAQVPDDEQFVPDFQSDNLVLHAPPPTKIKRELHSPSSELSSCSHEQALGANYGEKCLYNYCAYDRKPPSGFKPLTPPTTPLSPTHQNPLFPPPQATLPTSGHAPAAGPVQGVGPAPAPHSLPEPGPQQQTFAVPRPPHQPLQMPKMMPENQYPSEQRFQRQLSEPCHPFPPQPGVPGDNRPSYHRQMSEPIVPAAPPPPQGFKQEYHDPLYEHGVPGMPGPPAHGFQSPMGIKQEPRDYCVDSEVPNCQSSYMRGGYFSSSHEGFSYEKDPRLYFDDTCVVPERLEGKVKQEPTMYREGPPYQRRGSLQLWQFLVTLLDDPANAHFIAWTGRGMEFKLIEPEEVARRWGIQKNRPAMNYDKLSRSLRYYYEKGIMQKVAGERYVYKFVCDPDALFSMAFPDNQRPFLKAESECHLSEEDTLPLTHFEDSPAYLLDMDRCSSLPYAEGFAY
ETV6, sequence (P41212 whole entry): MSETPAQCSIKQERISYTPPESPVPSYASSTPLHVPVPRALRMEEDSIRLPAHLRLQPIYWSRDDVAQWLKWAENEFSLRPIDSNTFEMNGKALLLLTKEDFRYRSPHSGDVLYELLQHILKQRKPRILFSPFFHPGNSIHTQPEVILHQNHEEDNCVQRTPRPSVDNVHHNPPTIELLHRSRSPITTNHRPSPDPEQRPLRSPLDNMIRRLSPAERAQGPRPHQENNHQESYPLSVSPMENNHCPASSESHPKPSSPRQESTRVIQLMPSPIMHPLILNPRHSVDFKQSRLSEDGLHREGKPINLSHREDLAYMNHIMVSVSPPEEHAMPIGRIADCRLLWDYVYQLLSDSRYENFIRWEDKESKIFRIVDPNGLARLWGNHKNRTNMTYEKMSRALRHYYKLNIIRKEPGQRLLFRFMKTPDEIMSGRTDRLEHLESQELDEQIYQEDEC
ELF4, sequence (Q99607 whole entry): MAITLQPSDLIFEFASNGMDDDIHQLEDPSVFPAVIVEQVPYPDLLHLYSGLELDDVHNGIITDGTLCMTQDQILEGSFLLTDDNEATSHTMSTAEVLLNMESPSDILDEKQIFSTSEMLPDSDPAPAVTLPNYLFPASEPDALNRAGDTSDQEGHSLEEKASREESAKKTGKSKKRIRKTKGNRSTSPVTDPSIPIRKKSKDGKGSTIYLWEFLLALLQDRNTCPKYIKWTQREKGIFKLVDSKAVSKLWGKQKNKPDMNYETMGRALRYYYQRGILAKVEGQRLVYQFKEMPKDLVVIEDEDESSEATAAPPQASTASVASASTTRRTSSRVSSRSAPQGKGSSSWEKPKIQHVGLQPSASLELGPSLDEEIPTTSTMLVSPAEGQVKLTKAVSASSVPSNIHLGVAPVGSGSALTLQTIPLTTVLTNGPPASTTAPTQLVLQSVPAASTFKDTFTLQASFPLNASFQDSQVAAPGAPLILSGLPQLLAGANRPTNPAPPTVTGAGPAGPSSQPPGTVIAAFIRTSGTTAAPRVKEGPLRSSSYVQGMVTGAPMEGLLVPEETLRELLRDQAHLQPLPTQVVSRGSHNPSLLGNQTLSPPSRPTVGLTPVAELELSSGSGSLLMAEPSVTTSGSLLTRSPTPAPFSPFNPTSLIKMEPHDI

TGTTCA was tested. Which binding signal [1] did it give?
The binding signal was 1.19 fold enrichment (6-mer frequency, TF over GST control).

And the binding signal [2]?
The binding signal was 1.18 fold enrichment (6-mer frequency, TF over GST control).

And the binding signal [3]?
The binding signal was 1.09 fold enrichment (6-mer frequency, TF over GST control).

What about the binding signal [4] of the same sequence?
The binding signal was 1.17 fold enrichment (6-mer frequency, TF over GST control).

And the binding signal [5]?
Its binding signal is 1.21 fold enrichment (6-mer frequency, TF over GST control).

What about the binding signal [6] of the same sequence?
The binding signal was 1.28 fold enrichment (6-mer frequency, TF over GST control).

What about the binding signal [7] of the same sequence?
The binding signal was 1.07 fold enrichment (6-mer frequency, TF over GST control).

And the binding signal [8]?
The binding signal was 1.22 fold enrichment (6-mer frequency, TF over GST control).

What about the binding signal [9] of the same sequence?
Its binding signal is 1.21 fold enrichment (6-mer frequency, TF over GST control).

What about the binding signal [10] of the same sequence?
Its binding signal is 1.32 fold enrichment (6-mer frequency, TF over GST control).

And the binding signal [11]?
The binding signal was 1.23 fold enrichment (6-mer frequency, TF over GST control).

What about the binding signal [12] of the same sequence?
Its binding signal is 1.2 fold enrichment (6-mer frequency, TF over GST control).

What about the binding signal [13] of the same sequence?
The binding signal was 1.3 fold enrichment (6-mer frequency, TF over GST control).

And the binding signal [14]?
Its binding signal is 1.25 fold enrichment (6-mer frequency, TF over GST control).

What about the binding signal [15] of the same sequence?
Its binding signal is 1.2 fold enrichment (6-mer frequency, TF over GST control).

What about the binding signal [16] of the same sequence?
The binding signal was 1.25 fold enrichment (6-mer frequency, TF over GST control).

And the binding signal [17]?
Its binding signal is 1.14 fold enrichment (6-mer frequency, TF over GST control).

From publication PMC7862700, “An all-to-all approach to the identification of sequence-specific readers for epigenetic DNA modifications on cytosine”
